This excerpt belongs to a sample that is enriched for hits.
CHX counter: counter-screen for Shiga toxin inhibitors: cycloheximide protein synthesis inhibition; AID 2314; actives 12% (n = 300,000); cell reporter, cycloheximide protein synthesis inhibition counterscreen; max response, %; in the data active = max response mostly above about 13%, no sharp cut-off; inactive = mostly below about 14%; also: read at 38.3 µM for the half of the compounds with a filed dose
Tb PYK inh: blocks Trypanosoma brucei pyruvate kinase; Potency, µM (series often up to 76.8 µM), most hits filed as inhibitors; TbPYK enzyme, Kinase-Glo Plus ATP luminescence, 45 min; actives 0.12% (n = 410,000); also: nearly all actives have a fitted effect of over 50% in size
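Readout: single end-point luminescence (Kinase-Glo Plus, 10 min). Reaction conditions were TbPYK/substrate plus 130 uM ADP, 45 min at RT, pH 7.2 TEA buffer. No-enzyme wells served as controls, and data were normalized before concentration-response fitting.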
FBPA Giardia inh: inhibitors of Giardia lamblia fructose-1,6-bisphosphate aldolase. purified Giardia FBPA. Potency, µM (titrated, usually from 59.6 µM), usual class: inhibitors. actives 0.71% (n = 290,000). A8B2U2. AID 2451; also: nearly all actives have a fitted effect of over 55% in size
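40 nM FBPA preincubated 10 min at RT with compound (up to 57.5 uM final), then substrate plus GAPDH/TPI/NAD/arsenate coupling and diaphorase/resazurin added. Fluorescence read after 20 min at RT, 525/598 nm.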
Shiga toxin inh: Shiga toxin inhibition; Vero cells, Shiga toxin protein synthesis inhibition reporter; inhibition, % at 38.7 µM; actives 9.2% (n = 290,000); AID 2315; in the data active = inhibition mostly above about 28%, no sharp cut-off; inactive = mostly below about 43%
LmPK inh: LmPK (Leishmania mexicana) enzyme inhibition; Q27686; purified LmPK, Kinase-Glo ATP luminescence, 1 h; Potency, µM (titrated, usually from 57.5 µM), most hits filed as inhibitors; actives 0.37% (n = 290,000); AID 1721
Target sequence (Q27686 whole entry, looked up): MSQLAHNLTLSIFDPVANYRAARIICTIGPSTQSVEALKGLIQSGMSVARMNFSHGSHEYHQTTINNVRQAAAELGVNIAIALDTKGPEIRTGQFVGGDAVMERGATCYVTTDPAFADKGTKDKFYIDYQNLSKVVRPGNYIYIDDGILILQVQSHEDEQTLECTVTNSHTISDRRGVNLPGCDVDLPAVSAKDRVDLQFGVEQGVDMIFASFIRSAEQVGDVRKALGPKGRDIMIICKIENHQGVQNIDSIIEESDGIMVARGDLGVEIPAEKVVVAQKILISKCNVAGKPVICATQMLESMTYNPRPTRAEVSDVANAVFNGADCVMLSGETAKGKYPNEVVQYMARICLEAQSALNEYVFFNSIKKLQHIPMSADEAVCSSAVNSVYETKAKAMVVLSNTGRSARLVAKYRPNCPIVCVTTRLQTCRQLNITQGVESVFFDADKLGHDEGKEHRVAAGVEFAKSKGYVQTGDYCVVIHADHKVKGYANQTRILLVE
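qHTS format; LmPK 0.1 nM; substrates PEP 0.5 mM and ADP 0.1 mM. One-hour room-temperature incubation, then coupled luciferase luminescence; 0.5 nM enzyme wells mark activation.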
RE007 growth inh: less growth of the S. pombe RE007 Vpr strain. Potency, µM (series often up to 92.2 µM), actives largely listed as inhibitors. AID 651644. actives 0.21% (n = 360,000). S. pombe RE007 Vpr strain, BacTiter-Glo ATP luminescence, 24 h; active = well fitted falling curve with a large enough effect; inconclusive = small, poorly fitted or top-dose-only effect; inactive = no such curve, though single readings can be large or run the other way; also: nearly all actives have a fitted effect of over 50% in size
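Fission yeast RE007 carrying one integrated HIV-1 vpr copy, seeded at OD 0.01 in PMG+AL medium with 23 nL pinned compound. Grown 24 h at 30 degrees; viability read by BacTiter-Glo luminescence after 5 min.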
Numbers stand for hits; - = inactive; ? = inconclusive; . = not tested or not shown; + = active, no number; [ ] = remark or other dose. Unless noted, calls follow the shape of the dose curve; as a rule, active = well fitted curve in the direction sought with a large enough effect; inconclusive = small, poorly fitted or top-dose-only effect, or another doubt; inactive = no such curve, though single readings can be large; an effect the other way counts as inactive or inconclusive.

SMILES	CHX counter	Tb PYK inh	FBPA Giardia inh	Shiga toxin inh	LmPK inh	RE007 growth inh
CC(=O)Oc1ccc(C(=O)Nc2ccc(C3(C#N)CCCC3)cc2)cc1	12.1	-	-	-	-	-
COc1cccc(/C=N/NC(=O)COc2cccc3cccnc23)c1O	-	-	-	32	-	-
CCOC(=O)CN1C(=O)/C(=C/c2c(F)cccc2Cl)Oc2ccccc21	19	-	-	19	-	-
CCOc1ccc(NC(=O)c2ccccc2SC)cc1	50.4	-	-	58.7	-	-
O=[N+]([O-])c1cccc(-c2noc(-c3ccco3)n2)c1	28	-	-	63	-	-
CC/C(=N\NC(=O)CNC(=O)/C=C/c1ccco1)c1ccccc1	-	-	-	-	-	-
CCOc1cc(C(=O)OCC(=O)c2cc(C)n(CC3CCCO3)c2C)ccc1OCC(=O)N1CCOCC1 (stereo unspecified)	31.6	-	-	53.2	-	-
CN1CCCC2(CCN(C(=O)c3cc(C(F)(F)F)cc(C(F)(F)F)c3)CC2)C1	.	-	-	.	.	.
Cc1[nH]c2ccccc2c1C(C#N)(C#N)C1C(=O)c2ccccc2C1=O	-	-	10µM	-	-	-
Cc1cccc(Cn2cccc2CNS(=O)(=O)c2ccccc2F)c1	.	-	.	.	.	.
Cc1cccc(C)c1NC(=O)CNC(=O)C12CC3CC(CC(O)(C3)C1)C2	.	-	.	.	.	-
O=C(C(=O)N1CCN(c2ccccc2)CC1)c1ccco1	.	.	.	.	.	-
O=C1CC(c2ccccc2)CC(O)=C1C=Nc1ccccc1O (stereo unspecified)	23	-	-	-	-	-
CCNc1ncc2nc(-c3cc(F)cc(F)c3)c(=O)n(C3CC3)c2n1	.	.	-	.	.	.
COC(=O)c1ccc(NC(=O)c2cn(-c3cccc(C)n3)cn2)cc1	-	-	-	-	-	-
CC(O)C(=O)N/N=C/c1cccc2ccccc12 (stereo unspecified)	-	-	-	-	-	-
Cc1ccc(Nc2cc(C(=O)NCCCN3CCOCC3)c3ccccc3n2)cc1C	38	-	-	40	-	-
COc1ccc(C(=O)NCc2ccc3[nH]c(C)cc3c2)cc1OC	-	-	?	-	-	-
COc1ccccc1N1CCN(C(=O)c2cnn(C(C)(C)C)c2C2CCN(C(=O)OC(C)(C)C)CC2)CC1	.	-	.	.	.	.
Cc1ccc(-c2cnn3c(N4CCOCC4)cc(C)nc23)cc1	68	-	-	108	-	-
Oc1ccccc1C1C=C(c2ccc3c(c2)OCO3)NC(c2ccc(F)c(Br)c2)N1 (stereo unspecified)	36	.	.	100	.	.
CCOc1ccc(CNS(=O)(=O)c2c(C(=O)N3CCCCCC3)c(C)n(C)c2C)cc1OC	.	-	.	.	.	.
Cc1ccc2nc(-c3ccc(NC(=O)CN4CCN(C(=O)c5ccco5)CC4)cc3)sc2c1	43	-	-	136	-	-
O=C(Nc1ccccc1)N(C1=NCCCCS1)c1cccc2ccccc12	46	-	-	-	-	-
Clc1ccc(-c2csc(N3CCC(c4ccccc4)C3)n2)cc1 (stereo unspecified)	-	-	-	95	-	-
SMILES	CHX counter	Tb PYK inh	FBPA Giardia inh	Shiga toxin inh	LmPK inh	RE007 growth inh
Cn1ccc2cc(NC(=O)Nc3cccnc3)ccc21	29.6	-	-	48.8	.	-[18.4 µM]
CCCc1cc(N2CCOCC2)n2nc(C)c(-c3ccccc3)c2n1	18	-	-	-	-	-
COc1cccc(NC(=O)Cn2cc(S(=O)(=O)Cc3ccccc3F)c3ccccc32)c1	.	-[15.4 µM]	.	.	.	.
O=C(NCc1ccccn1)c1ccc(-c2ccccc2)cc1	35.7	-	-	63.6	-	-
COc1cc2c(C#N)c(N3CCCCC3)nc(N)c2c(N)n1	-	-	2.23µM	-	-	-
O=C(Nc1ccc(OC(F)(F)F)cc1)c1noc2c1CCCC2	.	-	.	.	.	.
CCOc1ccccc1-n1c(N)c(C(=O)OC)c2nc3ccccc3nc21	.	-	.	.	.	.
Cc1ccc[n+](CC(=O)Nc2cccc(Cl)c2)c1	-	-	-	-	-	-
Brc1ccc(OCc2cn3ccccc3n2)cc1	36	-	-	73	?	?
CC(C)(C)NC(=O)[C@H]1CN(Cc2cccnc2)CCN1C[C@@H](O)C[C@@H](Cc1ccccc1)C(=O)N[C@H]1c2ccccc2C[C@H]1O	-	-	-	-	.	.
O=C(Nc1ccc(Cl)cc1Cl)c1ccc(-c2ccccc2)cc1	-	-	-	-	-	-
O=C(CSc1nnc(C2CCCCC2)n1Cc1ccccc1)NCc1ccco1	15.8	-	-	-	-	-

Screens as filed in PubChem.
